Source: PubChem BioAssay
An excerpt weighted towards active compounds, which were near 1.8% of everything screened.
LYPLA1 counter – LYPLA1 inhibitors, primary screen, counter-screen for PME1 inhibitor project, biochemical, fluorescence polarization, FP-Rh probe ABPP. actives 0.16% (n = 320,000). recombinant LYPLA1. inhibition, % at 5.9 µM. Acyl-protein thioesterase 1 (Homo sapiens), O75608;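 active means inhibition above the mean of all tested compounds plus 3 SD, set per campaign, cut at about 14% in these data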;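 further: inhibitors block serine hydrolase probe labeling of LYPLA1 so polarization falls; 0% = enzyme with DMSO and 100% = wells lacking LYPLA1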
LYPLA2 inh – LYPLA2 inhibitors, primary screen, counter-screen for PME1 inhibitor project, biochemical, fluorescence polarization, FP-Rh probe ABPP; Acyl-protein thioesterase 2 (Homo sapiens), O95372; recombinant LYPLA2; inhibition, % at 5.9 µM; actives 0.38% (n = 320,000); AID 2177, 2009;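 active means inhibition above the screen-wide mean plus 3 SD, limit set per campaign, cut at about 26% in these data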;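 further: 0% = LYPLA2 with DMSO and 100% = wells lacking LYPLA2 enzyme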
Fam108B inh – mouse Fam108B serine hydrolase inhibitors, primary screen, counter-screen for RBBP9 inhibitor project, biochemical, fluorescence polarization | recombinant Fam108B, FP-Rh probe fluorescence polarization | inhibition, % at 9.51 µM | actives 0.33% (n = 300,000);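 active means inhibition above the screen mean inhibition plus 3 SD, computed separately per campaign, cut at about 18% in these data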;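 further: inhibitors lower polarization as less probe binds the enzyme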
GSTO1 counter – inhibitors of recombinant GSTO1, primary screen, counter-screen for RBBP9 inhibitor project, biochemical, fluorescence polarization. actives 1.1% (n = 300,000). activity-based probe fluorescence polarization. inhibition, % at 5.96 µM. Glutathione S-transferase omega-1 (Homo sapiens), P78417;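 active means inhibition above the campaign mean inhibition plus 3 SD, cut at about 35% in these data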;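 further: 0% = GSTO1-1 with DMSO and 100% = wells lacking GSTO1-1 enzyme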
PAD4 FP inh – human PAD4 inhibitors, primary screen, biochemical, fluorescence polarization, 1536-well format. AID 485272, 2010. recombinant PAD4, RCA probe fluorescence polarization. inhibition, % at 6.36 µM. actives 0.41% (n = 330,000);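 active means percent inhibition above a cutoff equal to the mean of all tested compounds plus 3 SD, cut at about 15% in these data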;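 further: 0% = PAD4 with RCA probe and DMSO and 100% = probe without PAD4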
PME-1 inh – PME-1 inhibitors via competitive probe labeling, primary screen, biochemical, fluorescence polarization, FP-Rh probe, HTS; Protein phosphatase methylesterase 1 (Homo sapiens), Q9Y570; recombinant PME-1; inhibition, % at 5.9 µM; actives 0.53% (n = 320,000);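 active means inhibition above the campaign mean of all compounds plus 3 SD, cut at about 26% in these data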;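 further: competitive labeling of PME-1 active site by serine hydrolase directed probe; 0% = PME-1 with DMSO and 100% = wells lacking PME-1 enzyme; inhibitors block probe labeling so polarization falls and inhibition rises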
Target sequence (Q9Y570 whole entry, looked up): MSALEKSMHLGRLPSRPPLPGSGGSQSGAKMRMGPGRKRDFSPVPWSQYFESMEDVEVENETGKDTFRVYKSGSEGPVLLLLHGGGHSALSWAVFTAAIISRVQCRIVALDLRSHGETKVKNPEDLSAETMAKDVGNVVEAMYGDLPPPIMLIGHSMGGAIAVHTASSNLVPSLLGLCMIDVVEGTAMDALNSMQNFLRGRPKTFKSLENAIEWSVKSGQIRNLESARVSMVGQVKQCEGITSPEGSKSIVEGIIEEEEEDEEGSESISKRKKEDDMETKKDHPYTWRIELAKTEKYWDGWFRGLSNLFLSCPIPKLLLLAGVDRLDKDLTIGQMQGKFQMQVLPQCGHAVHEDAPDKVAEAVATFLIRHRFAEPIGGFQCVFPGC
PAD4 FP conf – human PAD4 inhibitors, confirmation, biochemical, fluorescence polarization; shares compounds with PAD4 FP inh; actives 28% (n = 1,200); recombinant PAD4, RCA probe fluorescence polarization; inhibition, % at 6.36 µM;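 active means mean inhibition across replicates above the hit cutoff set by the earlier primary screen, cut at about 15% in these data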;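 further: inhibitors block active-site labeling by the probe so polarization falls; 0% = PAD4 with probe and DMSO and 100% = probe without PAD4 enzyme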
Numbers without * were called inactive; . = not tested or not shown.

SMILES	LYPLA1 counter	LYPLA2 inh	Fam108B inh	GSTO1 counter	PAD4 FP inh	PME-1 inh	PAD4 FP conf
CN(C)C(=O)CCc1ccc2c3c([nH]c2c1)[C@]1(C)[C@@H](C(=O)N2CCOCC2)C[C@H](CC(=O)NCc2cccc(C(F)(F)F)c2)C(=O)N1CC3	.	.	.	.	-1	.	.
COC(=O)[C@@H]1C[C@]2(OC(=O)c3ccccc3)C=CC(=O)C[C@@H]2N1C(=O)OCc1ccccc1	-2	-1	-1	6	19*	3	22*
Cc1cccc(C(=O)O/N=C(\N)Cc2cccc3ccccc23)c1	-5	-8	0	-3	34*	0	4
Cc1cccc(NC(=O)NNC(=O)c2ccccn2)c1	.	.	.	.	-1	.	.
Cc1nnc(C)n1/N=C/c1c(O)ccc2ccccc12	-3	4	3	33	-5	0	.
C#CCOCCOCCOCCNc1nc(N2CCN(C(=O)[C@H](CCC(=O)O)n3cc(C(N)[C@H](C)CC)nn3)CC2)nc(N2CCN(C(=O)[C@H](Cc3cc4ccccc4[nH]3)n3cc(C(N)[C@H](C)CC)nn3)CC2)n1 (stereo partly specified)	0	2	3	4	27*	-2	10
O=C(CS)Nc1ccc2ccccc2c1	-2	-7	3	2	28*	-1	9
O=C1CSC(=S)N1	-2	1	2	6	-3	2	.
CC(=NC1CCCC1)c1c(C)[nH]n(-c2nc3ccccc3s2)c1=O	-7	0	-4	-13	19*	-4	17*
COc1ccc(NC(=O)COC(=O)c2cc3c(s2)CCC3)cc1	-7	0	.	.	0	0	.
COc1cc(/C=N/NC(=O)c2ccc3c(c2)OCCO3)cc(Br)c1O	1	3	2	8	-5	3	.
Cc1ccc(C)c(-n2sc3ccc(F)cc3c2=O)c1	1	9	.	.	38*	4	35*
Cc1noc(NS(=O)(=O)c2ccc(NC(=O)CSc3nc4ccccc4s3)cc2)c1C	-1	2	1	1	19*	5	-5
CCCCCOc1ccc(C(=O)CCC(=O)N2CCCC2)cc1	0	2	1	1	-4	1	.
N#CCSc1nc2cc(C(=O)N3CCC(C(N)=O)CC3)ccc2c2nc3ccccc3n12	2	4	-1	1	22*	2	25*
COc1ccc2[nH]c3c(c2c1)CCN1C(=O)C(CC(=O)NCC24CC5CC(CC(C5)C2)C4)C[C@H](C(=O)N(C(C)C)C(C)C)[C@@]31C (stereo partly specified)	.	.	.	.	1	.	.
O=C1CC(Nc2ccc(N3CCOCC3)cc2)C(=O)N1Cc1ccccc1 (stereo unspecified)	4	10	0	32	35*	5	-1
O=C(/C=C/c1cccs1)Nc1nc(-c2ccccc2)cs1	-22	-32	-16	-11	-2	-34	.
COc1cc(SC#N)ccc1N=Cc1c(C)[nH]n(-c2ccc(C)cc2C)c1=O	0	0	1	16	22*	-2	36*
COc1cc(CN2CCCC(N3CCN(c4ccccc4C)CC3)C2)ccc1O (stereo unspecified)	0	-2	5	21	-4	-1	.
O=C(Nc1ccc(F)cc1)C1CCC(CNc2c(N3CCCCC3)c(=O)c2=O)CC1 (stereo unspecified)	4	2	4	15	2	1	.
CC(=O)Nc1ccc(SCC(=O)c2ccc(Br)s2)cc1	-3	-3	3	12	35*	-4	12
CC1=C(C#N)C(=O)OC(C)(C)C1	14	15	12	7	47*	14	15*
O=S(=O)(Nc1ccc(N=Nc2ccccc2)cc1)c1ccccc1	-6	-10	1	5	-2	-1	.
CC/C(=C\C(=O)c1ccncc1)Nc1ccc(O)cc1	1	4	-1	10	77*	5	-5
CC(Sc1n[nH]c(N)n1)C(=O)Nc1cccc2ccccc12 (stereo unspecified)	-4	-7	.	.	-1	-1	.
